Our source for the outcome values is PubChem BioAssay AID1053127 (Broad Institute, 2014).

This experiment is described as follows: CTGF mRNA reduction under YAP1 overexpression, dose response, mechanism study for YAP1 pathway inhibitor project, DLD1 cells, RT-qPCR, cherry-pick (AID 1053127). Particulars: DLD1 YAP1-overexpressing, 24 h; series mostly up to 26 µM. In general terms: In qPCR the cycle at which signal appears reflects the starting amount.

Results with a measured potency or affinity are listed apart. Activity calls are given as the source filed them.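 The calls were made as follows: active = compounds whose fitted curve of lowered CTGF expression reaches half effect within a set concentration limit; inconclusive = flat moderate drop in CTGF, or unreliable curve fit; inactive = the rest.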

`CC(C)(C)S(=O)N1Cc2cc(C(=O)NCc3ccc4c(c3)OCO4)nc(-c3cccc(-c4cccc(F)c4)c3)c2[C@@H]1CCO` (some centres not stated): the outcome was inactive.
For `C[C@@H]1CN([C@@H](C)CO)C(=O)Cc2cc(NC(=O)C3CCCCC3)ccc2O[C@@H]1CN(C)Cc1ccc(Cl)c(Cl)c1`, the molecule was called inactive.
For `CCS(=O)(=O)Nc1ccc2c(c1)C(=O)N(C)[C@H]1CC[C@H](CC(=O)N3CCN(C)CC3)O[C@H]1CO2`, the molecule was classed as inactive.
For `O=C([C@H]1[C@H](CO)[C@H]2Cn3c(ccc(-c4ccc(F)cc4)c3=O)[C@H]2N1Cc1cocn1)N1CCCCC1` the value was “inactive”; for `CCCNC(=O)N1[C@H](C#N)[C@@H](c2ccc(C#Cc3cccc(F)c3)cc2)[C@@H]1CO`, “inactive”; for `C/C=C/c1cccc(-c2nc(C(=O)Nc3nccs3)cc3c2[C@@H](CCO)N(C(=O)NC(C)C)C3)c1`, “inactive”.
In the case of `O=C(Nc1cccc(F)c1)N1CCCCN2[C@H](C1)[C@H](c1ccc(C#Cc3cccnc3)cc1)[C@@H]2CO`, the molecule was classed as inactive.
For `O=C(c1cccc(F)c1)N1CCCCN2[C@H](CO)[C@H](c3ccc(C#CC4(O)CCCC4)cc3)[C@@H]2C1` the value was “inactive”; for `COc1ccc(NC(=O)N2CCCCN3[C@@H](CO)[C@H](c4ccc(-c5ccccc5F)cc4)[C@@H]3C2)cc1`, “inactive”; for `COc1cccc(-c2ccc([C@@H]3[C@@H](C#N)N(C(=O)Cc4ccncc4)[C@@H]3CO)cc2)c1`, “inactive”.
For `C[C@H](O)C#Cc1ccc([C@H]2[C@@H](CO)N3CCCCN(C(=O)c4ccc5c(c4)OCO5)C[C@@H]23)cc1`, the call was inactive.
Take `Cc1ccc(S(=O)(=O)N2CC[C@H]3[C@H](CO)Nc4ccc(-c5cccc(C(=O)N(C)C)c5)cc4[C@H]32)cc1`: the result was inactive.
